# Screening data from PubChem BioAssay.
# This is a sample that favours compounds with a hit; in the whole collection about 2.8% have one here.
# POLI inh = inhibitors of human DNA polymerase iota | Pol iota fluorescent replication assay, 10 min | Potency, µM (titrated, usually from 115 µM), for the others: at the top dose activity, negative = inhibition, hits mostly inhibitors | hit rate 1% among 390,000 | AID 588590; further: potency means the concentration at half of the fitted maximal effect
# Target sequence (Q9UNA4 whole entry, looked up): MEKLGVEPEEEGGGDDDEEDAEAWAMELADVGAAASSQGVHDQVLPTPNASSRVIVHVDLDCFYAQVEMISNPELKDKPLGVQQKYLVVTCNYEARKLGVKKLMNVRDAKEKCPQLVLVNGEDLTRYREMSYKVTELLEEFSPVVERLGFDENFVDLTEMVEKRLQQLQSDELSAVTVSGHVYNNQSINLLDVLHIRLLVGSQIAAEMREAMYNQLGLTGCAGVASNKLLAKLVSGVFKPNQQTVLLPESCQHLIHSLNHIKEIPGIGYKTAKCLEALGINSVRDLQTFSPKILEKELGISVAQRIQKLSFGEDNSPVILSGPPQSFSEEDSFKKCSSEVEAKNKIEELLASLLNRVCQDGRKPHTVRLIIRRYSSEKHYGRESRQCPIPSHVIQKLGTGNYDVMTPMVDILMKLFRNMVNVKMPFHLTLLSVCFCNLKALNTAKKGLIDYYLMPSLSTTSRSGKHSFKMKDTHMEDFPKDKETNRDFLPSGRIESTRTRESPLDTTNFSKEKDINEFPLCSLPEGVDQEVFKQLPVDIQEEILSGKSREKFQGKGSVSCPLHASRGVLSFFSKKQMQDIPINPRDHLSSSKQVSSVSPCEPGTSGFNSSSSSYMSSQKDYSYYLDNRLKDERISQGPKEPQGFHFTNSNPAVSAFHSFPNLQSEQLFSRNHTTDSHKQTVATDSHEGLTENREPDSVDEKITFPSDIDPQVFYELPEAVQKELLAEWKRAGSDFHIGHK
#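 Pol iota at 10 nM preincubated 15 min with compounds at room temperature; reaction started with fluorescent substrate, 50 nM final. Fluorescence read kinetically at 0 and 10 min; buffer-only wells as negative control.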
# Pol eta inh = inhibitors of human DNA polymerase eta; Q9Y253; recombinant Pol eta, fluorescent DNA replication assay; Potency, µM (series often up to 114 µM), for the others: at the top dose activity change, negative = inhibition, most hits filed as inhibitors; hit rate 1.2% among 390,000; AID 588591; further: potency means the concentration at half of the fitted maximal effect; on the % scale 0 is the no-effect control and ±100 the full control effect
#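 Pol eta at 10 nM preincubated with compounds 15 min at room temperature; reaction started with fluorescent substrate (50 nM final) and read kinetically at 0 and 10 min.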
# POLB inh = inhibitors of human DNA polymerase beta; hit rate 1.3% among 340,000; Potency, µM (series often up to 114 µM), for inactives: at the highest dose activity change, negative = inhibition, actives largely listed as inhibitors; Pol beta primer extension/strand displacement, fluorescence kinetic; further: potency means the concentration at half of the fitted maximal effect; on the % scale 0 is the no-effect control and ±100 the full control effect
#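 Homogeneous kinetic assay of primer extension and strand displacement by 10 nM Pol beta, preincubated 15 min at room temperature with compound before 50 nM substrate (final) was added. Read at 0 and 10 min; four-parameter Hill fit.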
# PI5P4K alpha inh = inhibitors of human PI5P4K alpha; P48426; PI5P4Kalpha enzyme, ADP-Glo luminescence, 60 min; active compounds read low; max response, %; hit rate 1.2% among 330,000; AID 652105; active means max response of -50% or lower; inconclusive means between -30% and -50%; inactive means -30% or higher; further: value at the top dose of about 77 µM; on the % scale 0 is the no-effect control and ±100 the full control effect
#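 PI5P4Kalpha ADP-Glo assay; 5 microM ATP final; 60 min RT reaction; HEPES pH 7.4/EGTA/CHAPS, 5% DMSO; controls lacking substrate or enzyme; luminescent end-point.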
# WRN helicase inh = inhibitors of human WRN helicase | WRN helicase unwinding, fluorescent forked duplex, kinetic | hit rate 0.46% among 360,000 | Potency, µM (titrated, usually from 114 µM), for inactives: top-dose activity change, negative = inhibition, most hits filed as inhibitors | AID 651768; further: potency means the concentration at half of the fitted maximal effect; on the % scale 0 is the no-effect control and ±100 the full control effect; nearly all actives have a fitted effect of over 55% in size
#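 Kinetic fluorescence helicase assay: unwinding of a quenched forked DNA duplex (100 nM final) with 2 mM ATP final raises red fluorescence (525/598 nm). Compounds sat 15 min at room temperature with 20 nM WRN beforehand.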
# Pol kappa inh = blocks human DNA polymerase kappa activity; hit rate 0.53% among 400,000; Potency, µM (highest dose often 107 µM), for the others: at the highest dose activity, negative = inhibition, hits mostly inhibitors; AID 588579; Q9UBT6; purified Pol kappa, fluorescent DNA synthesis assay, 10 min; further: potency means the concentration at half of the fitted maximal effect; on the % scale 0 is the no-effect control and ±100 the full control effect
#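 Inhibition of 10 nM Pol kappa is measured by a fluorescent read-out at 0 and 10 min following addition of 50 nM substrate (final), with a 15-min room-temperature compound preincubation.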
# Numbers without * were called inactive; ? = inconclusive; nt = not tested or not shown; ! = repeats disagree; [ ] = remark or other dose. Unless noted, the call rests on the fitted dose curve; in most records, active means well fitted curve in the direction sought with a large enough effect; inconclusive means small, poorly fitted or top-dose-only effect, or another doubt; inactive means no such curve, though single readings can be large; an effect the other way counts as inactive or inconclusive.
SMILES,POLI inh,Pol eta inh,POLB inh,PI5P4K alpha inh,WRN helicase inh,Pol kappa inh
O=C(CNC(=O)/C=C/c1ccco1)N=Nc1c(O)[nH]c2ccccc12,-5%,-11%,8.9µM*,-2,0%,7%
COc1cc(C)c2ccccc2n1,12%,nt,nt,nt,nt,15%
Cc1nc(N=Nc2cc([N+](=O)[O-])ccc2Cl)c(COP(=O)(O)O)c(C=O)c1O,nt,nt,nt,nt,nt,27µM*
COc1ccc2nc(NC(=O)c3ccccc3C(=O)O)sc2c1,10%,-8%,45%,-6,4%,11%
O=c1c2ccccc2sn1-c1ccc(F)cc1,?,5%,nt,-89*,-5%[11.6 µM],-2%
COc1cc(C=O)ccc1OCCOCCOc1c(C)cc(Cl)cc1Cl,2%,-12%,10µM*,3,-8%,-5%
CN(C)c1ccc(/C=C/c2ccnc3cc(Cl)ccc23)cc1,-4%,nt,nt,nt,nt,0%
O=C(CSc1nc(=O)n2ccccc2n1)N1N=C(c2cccs2)CC1c1ccc(F)cc1 (centres undefined),20%,-15%,nt,0,0%,-6%
O=C(COC(=O)c1ccc([N+](=O)[O-])s1)NCc1ccccc1,?,?,13µM*,2,-1%,-22%
Cc1cccc2cc(-c3nc4ccc(C(=O)O)cc4[nH]3)c(=O)oc12,?,22µM*,?,-12,-3%,?
CCOc1ccc(NC(=O)CSc2oc(-c3ccc(C)cc3)nc2S(=O)(=O)c2ccc(C)cc2)cc1,10%,79µM*,3.2µM*,nt,nt,1%
Cc1cc(O)c2c(c1O)C(=O)[C@]13C(=C2O)C(=O)[C@@H]2[C@@H](O)[C@H]1[C@@H]1[C@H](O)[C@H]3C(=O)C3=C(O)c4c(O)cc(C)c(O)c4C(=O)[C@]312,3.2µM*,5.6µM*,nt,-91*,56µM*,3.5µM*
CC(=O)c1ccc(N2CCN(c3ncnc4c3c(-c3ccccc3)cn4-c3cccc(C)c3)CC2)cc1,1%,-14%,5%,nt,nt,-15%[60.1 µM]
CCOC(=O)c1cc2c(=O)n3ccccc3nc2n(Cc2ccco2)c1=NC(=O)c1ccc(Br)cc1,45µM*,-9%,-3%,nt,nt,?
Cc1cc(C)c2c(=O)n(CC(=O)NC3CCCC3)sc2n1,?,-3%,12%,-64*,2%,-21%
COc1ccc(NC(=O)c2sc3nc4c(c(-c5ccc(OC)cc5)c3c2N)C(=O)CC(C)(C)C4)cc1,37%,nt,-1%,nt,nt,5%
O=C(COC(=O)c1ccc([N+](=O)[O-])s1)Nc1ccc(F)cc1,?,?,nt,-4,27%,-25%
O=C(O)c1ccc2c(c1)S(=O)(=O)c1cc(N3CCN(c4ncccn4)CC3)ccc1C2=O,nt,-5%,nt,-57*,-7%,nt
FC(F)(F)c1cc(-c2ccco2)nc(NCc2ccco2)n1,?,50µM*,?,?,-7%[11.6 µM],?
Cc1nn(C2CCS(=O)(=O)C2)c(C)c1C=O (centres undefined),80%,-7%,12%,-67*,?,2%
CCOc1ccc(-c2cc(C(=O)Nc3ccc(NC(C)=O)cc3)no2)cc1,30%,5%,12%,nt,nt,9%
COc1ccc(C)cc1NC(=O)NNC(=O)c1cc2ccccc2cc1O,-26%,-1%,79µM*,-27,-14%,-13%
Cc1cc(SCC(=O)N/N=C/c2ccc(O)c(O)c2)c(C)cc1Br,?,-21%,16µM*,-2,-17%,-21%
CCOC(=O)C1CCC(CN(Cc2ccc(OC)cc2)S(=O)(=O)c2ccc(F)c(C(=O)Nc3c(C)cccc3C)c2)CC1 (centres undefined),33%,7%,22%,nt,nt,-3%[60.1 µM]
COc1cccc2sc(NN)nc12,41%,2%,-8%,-23,?,-7%
SMILES,POLI inh,Pol eta inh,POLB inh,PI5P4K alpha inh,WRN helicase inh,Pol kappa inh
Cn1nnnc1SCCCNCc1cccc(OCc2ccccc2)c1,11%,-23%,-2%,nt,nt,-9%
CC(C)CN(CC(C)C)C1=N/C(=C\c2ccco2)C(=O)N1c1ccccc1,?,-11%,28µM*,-2,-17%,-39%
N#Cc1cc([N+](=O)[O-])c2sc(C(N)=O)[n+]([O-])c2c1,nt,nt,nt,nt,nt,-12%[60.1 µM]
COc1ccc(/C=C2/C(=O)N(c3cccc(F)c3)N=C2C)c(OC)c1,1.1µM*,11%,28%,6,1%,-9%
O=C(O)CN(CC(=O)O)Cc1cc2c(-c3ccccc3C(=O)O)c3cc(CN(CC(=O)O)CC(=O)O)c(=O)cc-3oc2cc1O,nt,nt,nt,nt,nt,7.1µM*
CN(C)CCc1cc2c(c3c1ccc1ccccc13)OCO2,?,-24%,20µM*,6,-5%,?
c1cc2c3c(c1)CCC[N+]3(C1CCCCC1)CCC2,27%,nt,nt,nt,nt,-14%
Cc1cc(C)c2c(=O)n(CC(=O)Nc3ccc(Br)c(C)c3)sc2n1,?,5%,0%,-62*,3%,-4%
O=C(COc1ccc2ccccc2c1)NNC(=O)Nc1ccccc1F,79µM*,?,35µM*,-11,-32%,-11%
Cc1cc(C)n2nc(C(=O)OCC(=O)c3ccccc3Cl)nc2n1,18%,?,nt,-25,-3%,-12%
O=C(CSc1nc2c([nH]c3ccccc32)c(=O)n1-c1ccccc1)N1CCCC1,-5%,-10%,20µM*,nt,nt,-3%[60.1 µM]
Cc1c(CCC(=O)O)c(=O)oc2cc(OCc3ccccc3Br)ccc12,-25%,-14%,50µM*,-1,?,-19%
CCN(c1ccccc1)S(=O)(=O)c1nnc(NC(=O)COc2ccccc2F)s1,-3%,-3%,24%,nt,nt,-4%
COc1ccc(NC(=O)Cn2ncc3c([nH]c4ccccc43)c2=O)cc1Cl,12%,-6%,27%,nt,nt,7%
COCCCNC(=O)C1CC(=O)N(CCc2ccc(OC)c(OC)c2)C1 (centres undefined),-4%,32µM*,0%,3,-12%,-18%
COc1cccc(CNc2nc(NCC3CC3)nc3ccsc23)c1,nt,nt,nt,-23,-6%,nt
Nc1c(Br)cc(Br)c2cccnc12,8.9µM*,nt,nt,nt,nt,4%
COCCNC(=O)c1ccc(-c2nc(CN3CCc4ccccc43)c(C)o2)cc1,11%,-16%,-19%,nt,nt,0%[60.1 µM]
Cc1cc(=O)oc2cc(Oc3ccc([N+](=O)[O-])cc3[N+](=O)[O-])ccc12,79µM*,?,-4%,3,-35%[11.6 µM],-8%
COc1ccc(/C=N/NC(=O)c2cccnc2)cc1CN1CCCc2ccccc21,35%,-17%,1%,-9,-23%,-19%
CN(C)CCN(Cc1ccccc1)S(=O)(=O)c1ccc2[nH]c(=O)ccc2c1,16%,-15%,2%,nt,nt,-6%[60.1 µM]
